From PubChem BioAssay
PKA-R1A act = activators of PKA-R1A complex; activation, % at 11.4 µM; P00514+P68181; PKA-R1A dissociation, Cy5-IP20 fluorescence polarization; scaled: DMSO 0%, 113 µM cGMP 100%; 0.083% of 340,000 active; AID 504707;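 active = percent activation above the mean of all tested compounds plus 3 SD, cut at about 19% in these data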;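 also: higher means more PKAc released from R1A so a rise in polarization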
TMEM16A act = activates or potentiates the mouse TMEM16A chloride channel. HEK293 TMEM16A/YFP-H148Q/I152L, iodide quench fluorescence; stronger effect = lower value. B-score at 10 µM. 0.3% of 340,000 active. Q8BHY3. AID 623877;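 active = fluorescence-ratio B-score plate-corrected deviation score at least 3 library SD below zero, with starting fluorescence score within 5 deviations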;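 also: channel opened by trigger with iodide after compound preincubation; score built on the fluorescence ratio of max minus min over baseline; more negative score means more quench and so TMEM16A activation or potentiation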
Target sequence (Q8BHY3 whole entry, looked up): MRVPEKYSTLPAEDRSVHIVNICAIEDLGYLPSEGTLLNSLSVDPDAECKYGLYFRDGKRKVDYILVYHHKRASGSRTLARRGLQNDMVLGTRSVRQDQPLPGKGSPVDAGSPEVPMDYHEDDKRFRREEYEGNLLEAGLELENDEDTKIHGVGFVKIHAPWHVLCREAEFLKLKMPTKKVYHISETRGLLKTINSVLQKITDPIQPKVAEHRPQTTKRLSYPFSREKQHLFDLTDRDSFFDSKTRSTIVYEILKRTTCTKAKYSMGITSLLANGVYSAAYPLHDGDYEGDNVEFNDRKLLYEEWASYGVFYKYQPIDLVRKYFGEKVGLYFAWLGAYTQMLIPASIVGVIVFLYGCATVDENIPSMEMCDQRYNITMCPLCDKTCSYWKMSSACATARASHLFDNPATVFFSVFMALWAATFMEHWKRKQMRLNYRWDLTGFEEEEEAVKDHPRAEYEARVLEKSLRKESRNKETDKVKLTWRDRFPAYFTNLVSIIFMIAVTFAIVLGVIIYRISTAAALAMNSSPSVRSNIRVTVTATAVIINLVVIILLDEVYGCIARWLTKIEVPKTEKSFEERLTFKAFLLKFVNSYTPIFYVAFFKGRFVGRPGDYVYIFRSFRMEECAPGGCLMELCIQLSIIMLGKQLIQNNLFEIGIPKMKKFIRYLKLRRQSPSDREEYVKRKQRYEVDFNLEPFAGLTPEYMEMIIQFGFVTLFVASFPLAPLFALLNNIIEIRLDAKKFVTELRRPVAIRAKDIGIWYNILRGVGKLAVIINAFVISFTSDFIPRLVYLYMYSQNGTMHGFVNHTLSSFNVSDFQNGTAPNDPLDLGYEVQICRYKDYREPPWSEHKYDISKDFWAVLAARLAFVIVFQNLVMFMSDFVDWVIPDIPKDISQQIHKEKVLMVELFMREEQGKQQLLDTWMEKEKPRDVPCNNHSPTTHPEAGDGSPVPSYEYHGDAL
CHT allo act = human CHT allosteric activation. Q9GZV3. CHT-expressing cells, membrane potential dye, choline EC20; stronger effect = higher value; LV-AA mutant CHT in HEK293 cells. B-score at 10 µM. 0.49% of 310,000 active. AID 488977;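 active = initial fluorescence not abnormally high and integrated response B-score, plate-corrected, over 3 SD above library mean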
CHT block = human CHT choline transport inhibition; CHT-expressing cells, membrane potential dye, choline response; stronger effect = lower value; 0.86% of 310,000 active; B-score at 10 µM;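 active = B-score over 3 SD under the library average, and starting fluorescence ratio not unusually high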;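 also: choline stimulus applied at its EC90 after an EC20 pre-addition; B-score computed on integrated fluorescence ratio after choline addition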
PKA-R2B activ = PKA-R2B complex activation. 0.079% of 340,000 active. PKA-R2B holoenzyme dissociation, Cy5-IP20 fluorescence polarization; R2B truncated from residue 108, S112A mutant; 0% DMSO only, 100% 113 µM cGMP. activation, % at 11.4 µM. AID 504700;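 active = activation above a cutoff set at the mean over all compounds plus 3 SD, cut at about 18% in these data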;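 also: higher means more holoenzyme dissociation and a rise in polarization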
ANO1 block = blocks the mouse calcium-activated chloride channel TMEM16A; normalized B-score (activity score, 25-100; higher = stronger inhibition) at 10 µM; Q8BHY3; 1.2% of 310,000 active; HEK293 TMEM16A/YFP iodide influx fluorescence, ionomycin;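 active = ratio plate-corrected score three or more library SD toward inhibition, starting fluorescence score within five deviations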;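 also: score derived from kinetic fluorescence span divided by baseline fluorescence per well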
TMEM16A reconf = reconfirmed blocker of mouse TMEM16A calcium-activated chloride channel. shares compounds with ANO1 block. HEK293 TMEM16A/YFP-H148Q, iodide quench fluorescence; ionomycin added to raise cell calcium. inhibition, % at 10 µM. 39% of 2,300 active. AID 652189;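 active = mean duplicate percent inhibition, scaled so buffer wells are 0 and the reference blocker 100, over three buffer SD above buffer mean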
HEK293 Ca mobil = alters calcium mobilization in TMEM16A HEK293 cells, counter-screen; calcium response (% of ionomycin), % at 10 µM; AID 652231; shares compounds with ANO1 block; 2% of 2,300 active; TMEM16A/YFP HEK293, Fluo4 calcium mobilization;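 active = duplicate-averaged calcium signal over 20% of the ionomycin maximum, relative to buffer baseline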;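 also: each well's signal is peak minus trough fluorescence divided by its pre-addition baseline; 0% = buffer wells and 100% = ionomycin wells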
YFP-HEK293 quench = acts in parental YFP-HEK293 cells lacking TMEM16A, counter-screen; YFP ratio F(max-min)/F0 at 10 µM; iodide YFP quench, ionomycin; 2,300 tested, under 10 active; shares compounds with ANO1 block;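 active = yellow fluorescent protein signal ratio exceeding the buffer control mean by over 5 SD of those controls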;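 also: ratio is mean of duplicate wells from kinetic YFP trace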
ClC-1 inh = selectivity of TMEM16A inhibitors: inhibition of rat ClC-1 chloride channel; ratio percent, % at 10 µM; 2,300 tested, under 10 active; shares compounds with ANO1 block; CHO ClC-1-YFP, iodide influx fluorescence quench; iodide control reads 0, buffer control 100;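 active = duplicate-mean ratio percent above the mean of iodide-only control wells, which defines zero, plus 5 of their SD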;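 also: higher percent means stronger block of ClC-1 iodide influx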
Active calls of the source: *; i = inactive; · = not tested or not shown. Hits are enriched below; roughly 2.5% of the tested compounds scored in any of these assays.

SMILES	PKA-R1A act	TMEM16A act	CHT allo act	CHT block	PKA-R2B activ	ANO1 block	TMEM16A reconf	HEK293 Ca mobil	YFP-HEK293 quench	ClC-1 inh
CCN1C=C(Cc2ccccc2C)C2=C(C1)C(c1ccccc1C)C(C#N)=C(N)O2 (configuration not stated)	3	i	i	i	-2	i	·	·	·	·
COc1ccc(NC(=O)CCSc2nc(C)cs2)cc1	-5	i	i	i	-2	i	·	·	·	·
C=CCNc1nc(-c2c(C)nc3sccn23)cs1	-11	i	i	i	-20	i	·	·	·	·
O=S(=O)(c1ccc(C2CCCCC2)cc1)N1CCCC1	2	i	i	i	0	25*	i	i	-0.83	0
COc1ccc(OC)c(C(=O)c2coc3ccc(O)cc23)c1	-12	i	i	i	-11	25*	i	i	-0.84	-2
O=C1C2C(c3ccccc3)CC=CC2[C@H](c2ccc(C(F)(F)F)cc2)N1Cc1ccccc1 (some centres not stated)	-8	i	i	i	0	25*	i	i	-1.1	-10
CCCCN(CCCC)CCNC(=O)CNC(=O)c1cccs1	-5	i	i	i	-10	100*	i	i	-0.96	-8
Cc1ccc(C)c(N2CCN(S(=O)(=O)c3csc(C(N)=O)c3)CC2)c1	-6	i	i	i	-9	25*	i	i	-0.88	0
O=c1c(-c2n[nH]c(=S)o2)cccn1Cc1ccccc1	2	i	i	i	-5	i	·	·	·	·
c1ccc(-c2ccc(-c3nc(-c4ccccn4)no3)cc2)cc1	-17	i	i	i	0	25*	i	i	-1.1	0
COCc1nc2ccccc2n1Cc1cccc(C)c1	0	i	i	i	-4	i	·	·	·	·
CCCCCCCCCCCCCCCC[N+](C)(C)CC	2	i	i	i	4	i	·	·	·	·
CCNC(=S)NNC(=O)c1cc(-c2ccc(OC)cc2)nc2ccccc12	7	i	i	i	5	i	·	·	·	·
Cc1ccc(C(=O)CSc2nc3ccccc3c(=O)[nH]2)cc1	-5	i	i	i	3	100*	i	i	-1	-12
O=S(=O)(Nc1nnc(-c2ccccc2)s1)c1ccc(Cl)cc1	-4	i	i	i	0	100*	38%*	i	-0.9	-18
COc1ccccc1C(c1nnnn1CCc1ccccc1)N1CCCCCC1 (configuration not stated)	-2	i	i	i	2	25*	18%*	i	-1.1	-3
Cc1ccc(C(=O)N/N=C/c2cn(Cc3ccccc3)c3ccccc23)cn1	4	i	i	i	2	25*	i	i	-1.2	-13
O=c1cc(N2CCN(c3ccc(F)cc3)CC2)[nH]c(=O)n1Cc1ccc(F)cc1	-5	i	i	i	1	i	·	·	·	·
COC(=O)c1ccccc1NC(=O)CNc1cc(OC)c(OC)cc1C	-4	i	i	i	2	25*	i	i	-1.1	-14
CCOc1cc(/C=C2/C(=O)N(c3ccccc3)N=C2C)ccc1OC(=O)c1cccs1	-13	i	i	i	-9	25*	i	i	-1.1	-10
O=C(NCc1ccccc1)c1cc2nc(C3CC3)cc(C(F)(F)F)n2n1	-6	i	i	i	-2	100*	i	i	-1.2	-14
CC(C)n1nnnc1-c1cccc(Cl)c1	-14	i	i	i	7	i	i	i	-1.2	-8
O=C(CC1C(=O)Nc2ccccc2N1CC(=O)N1CCCC1)Nc1ccc(Br)cc1 (configuration not stated)	2	i	·	·	11	·	·	·	·	·
COC(=O)C1=C(C)N(CCCC(=O)O)C(=O)NC1c1ccc(-c2ccccc2)cc1 (configuration not stated)	-1	i	i	i	0	100*	i	i	-1.3	-1
COc1ccc2cc(C(=O)NCCO)sc(=O)c2c1OC	-11	i	i	i	3	25*	i	i	-1.1	-11
SMILES	PKA-R1A act	TMEM16A act	CHT allo act	CHT block	PKA-R2B activ	ANO1 block	TMEM16A reconf	HEK293 Ca mobil	YFP-HEK293 quench	ClC-1 inh
O=C(CCNS(=O)(=O)c1cccc2nsnc12)NCc1ccc(F)cc1	-10	i	i	i	0	i	·	·	·	·
COC(=O)CCCCCN1C(=O)NC(c2ccccc2)C(C(=O)OCc2ccccc2)=C1C (configuration not stated)	0	i	i	i	-14	25*	16%*	i	-1.1	-14
O=C(Nc1cccc(Cl)c1)N1CCN(Cc2ccccc2)CC1	-1	i	i	i	11	100*	i	i	-1.1	-8
Cc1cc(C(=O)N/N=C/c2ccc([N+](=O)[O-])o2)c(C)o1	-11	i	i	i	-8	i	·	·	·	·
CC(=O)NN1C(=O)c2ccc(Oc3ccc([N+](=O)[O-])cc3)cc2C1=O	-7	i	i	i	-5	i	·	·	·	·
Oc1ccc(Br)cc1CNc1cnc2ccccc2c1	-7	i	i	i	-7	i	·	·	·	·
CCOc1ccc(N(CC)C(=O)CCS(=O)(=O)c2cccc3nonc23)cc1	1	i	i	i	4	i	·	·	·	·
Cc1ccc(Cn2ncc3c(N4CCN(Cc5ccc(Cl)cc5)CC4)ncnc32)cc1	-15	i	i	i	-10	25*	18%*	i	-1.1	-8
CCC(C)Nc1nc(-c2cccc(OC)c2O)nc2ccccc12 (configuration not stated)	0	i	i	i	-8	100*	28%*	i	-1.1	-9
COc1cc(C(=O)NC2CCCC2)c(Br)c(OC)c1OC	1	i	i	i	3	i	·	·	·	·
CCOC(=O)c1cc2c(nc1N)CC(C)(CC)OC2 (configuration not stated)	9	i	i	i	2	i	i	i	-1.2	-8
CCOC(=O)C1=C(N)Oc2cc(O)ccc2C1c1cccnc1 (configuration not stated)	1	i	i	i	1	100*	30%*	i	-1.2	-10
